Laboratory results as given in PubChem BioAssay (NCI).
This is part of a sample that, as a whole, favours compounds with a hit. Of some 83,000 tested, about 20% had one in any assay.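 Cells were grown in 96-well plates and exposed to the test compound at a single concentration for 48 hours; results are reported as percent growth, with values below 10 considered active.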 The source made the active and inactive calls.

What follows are compounds tested on MDA-MB-468 breast (assay: NCI-60 one-dose screen, 48 h (100 = growth as untreated, 0 = no growth, -100 = all killed)). Details: 10 µM unless noted.

| Structure (SMILES) | growth |
| --- | --- |
| N#CC1=C(N)Oc2c(ccc3ccccc23)C1c1ccc([N+](=O)[O-])cc1 (stereo not drawn) | 90% (inactive) |
| CC(/C=C/C=C(\C)[C@H](O)[C@H](C)C(=O)O[C@H]1C[C@H](C)C=C2C=C[C@@]3(C)O[C@@H](O)CC(=O)[C@]3(C)[C@H]21)=C\C=C\C(=O)O | -21.9% (active) |
| Cc1ccc(C2CC(c3cccc(Nc4ccncc4)c3)=Nc3c(N)nc(N)nc3N2)cc1 (stereo not drawn) | 60.2% (inactive) |
| CCCC(=O)c1cc(C)ccc1OC | 113% (inactive) |
| O=C(NNc1ccccc1)C1CCCN1 (stereo not drawn) | 81% (inactive) |
| COC(=O)CC[C@@H](C)[C@H]1CC[C@H]2[C@@H]3CC[C@@H]4C[C@H](O)CC[C@]4(C)[C@H]3C[C@H](O)[C@]12C | 103% (inactive) |
| O=C1/C(=C2\SC(=S)N(C3CC3)C2=O)SC(=S)N1C1CC1 | 88.7% (inactive) |
| Cc1ccc(Nc2nc(-c3ccc(F)cc3)c(C#N)c(=O)n2C)cc1 | 62.1% (inactive) |
| O=C1CC[C@@H](C(=O)N[C@H]2CSSC[C@@H](C(=O)NCCc3ccccc3)NC(=O)[C@H](Cc3ccccc3)NC(=O)[C@@H]3CCCN3C(=O)[C@@H]3CCCN3C2=O)N1 | 90.2% (inactive) |
| CCC(c1ccc(OC)cc1)C(CC)c1ccc(O)c(CN2CCN(C)CC2)c1 (stereo not drawn) | 30% (inactive) |
| O=C1Nc2ccccc2/C1=C/c1ccc(OCC(=O)c2ccccc2)cc1 | 94.6% (inactive) |
| COc1ccc2c(c1)c(-c1nonc1-c1c[nH]c3ccc(Br)cc13)cn2C | 52.4% (inactive) |
| COc1cc(/C=C2\C(=O)N(CC(O)COc3cc(O)c4c(=O)cc(-c5ccccc5)oc4c3)c3ccccc32)cc(OC)c1O (stereo not drawn) | 74.3% (inactive) |
